# Assay results as given in PubChem BioAssay.
# Where “and” joins values, the source holds several entries; their conditions need not be identical. Equal values may be shown once. Inconclusive results are not listed. Calls of active or inactive are those of the source. Unless noted, no rule for the calls is given here.
# Tests used:
# [1] = compounds altering circadian rhythm period length – cell-based, LOPAC library, luminescence reporter (AID 2774); conditions: circadian reporter cells, at 7 µM, actives lie on both sides;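 also: values are relative to mean of DMSO wells on each plate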
# [2] = tested on: Hepatitis C virus NS3 helicase; assay: blockers of NS3h binding to ssDNA – biochemical, fluorescence polarization, LOPAC1280 library, primary screen (AID 687035; in the data active = inhibition above about 37%); conditions: Purified HCV NS3 helicase, Cy5-dT15 ssDNA binding fluorescence polarization; stronger effect = higher value; concentration not given here
# [3] = compounds altering Cy5-DNA-NS3h complex signal – biochemical, LOPAC1280, artefact control for HCV NS3 helicase inhibitor project (AID 687037); conditions: Cy5-DNA-NS3h complex fluorescence interference counterscreen
# [4] = tested on: Aerobactin synthetase IucA (Klebsiella pneumoniae, hypervirulent); assay: biochemical IucA inhibition screen of LOPAC library by absorbance (AID 1346212); conditions: IucA enzyme assay, absorbance (OD) readout; stronger effect = lower value;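 tested at 8 µM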;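 also: 100% = no compound wells and 0% = no enzyme wells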
# [5] = viability loss with induced miR-34 in A549 – imaging, A549 dox-inducible miR-34, nuclei and caspase counts, primary screen (AID 1347080;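 active = compounds whose cell count with miR-34 switched on is under 0.7 times the count with it off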); conditions: A549 miR-34 inducible, Hoechst nuclei count, 48 h
# [6] = blockers of cellular phospholipid synthesis – cell-based, LOPAC library, screen 4, primary screen (AID 1347384); conditions: animal cells, phospholipid biosynthesis inhibition screen; at 10 µM
# [7] = galactose survival enhancers in mitochondrial complex I cybrids – cell-based, galactose medium, ATP luminescence, primary screen (AID 1645843;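 active = z-score of at least 1.8 in each of two replicates, scored against plate mean and spread of sample wells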;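 also: positive z means more ATP and so rescue of galactose-driven cybrid death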); conditions: complex I mutant cybrid cells, 72 h, stronger effect = higher value
# [8] = viability loss in pontine glioma line – cell-based, SU-DIPG-XIII, MIPE4.0, CellTiter-Glo, qHTS, dose response (AID 1347061; cut-off not given, nearly all actives have AC50 up to about 37 µM;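 also: cells exposed to compound for 48 hours before readout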); conditions: CellTiter-Glo ATP luminescence
# [9] = viability loss in pontine glioma line – cell-based, JHH-DIPG-1, MIPE4.0, CellTiter-Glo, qHTS, dose response (AID 1347062; cut-off not given, nearly all actives have AC50 up to about 27 µM;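 as to AC50: cells exposed to compound for two days before readout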); conditions: JHH-DIPG-1 viability, CellTiter-Glo ATP luminescence
# [10] = viability loss in pontine glioma line – cell-based, SU-DIPG-IV, MIPE4.0, CellTiter-Glo, qHTS, dose response (AID 1347063; cut-off not given, nearly all actives have AC50 up to about 30 µM;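 also: compound exposure lasted 48 hours before the viability readout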); conditions: CellTiter-Glo ATP luminescence
# [11] = growth inhibition of DIPG cells – cell-based, MIPE4.0 library, CellTiter-Glo luminescence, qHTS (AID 1347066; cut-off not given, nearly all actives have AC50 up to about 30 µM;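 also: cells exposed to compound for 48 hours before readout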); conditions: SU-DIPG-VI viability, CellTiter-Glo ATP luminescence
# [12] = P. berghei load reduction in hepatocytes – cell-based, HepG2, luciferase luminescence, HepG2 viability, primary screen (AID 624349; in the data active = parasite load remaining mostly below about 12%, no sharp cut-off; inactive = mostly above about 10%;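 also: 100% = mean of DMSO negative control wells on the same plate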); conditions: P. berghei liver stage in HepG2, luciferase luminescence, concentration not given here; parasite load remaining: stronger effect = lower value; viability: measured here: HepG2 viability without parasites
# [13] = viability loss in pontine glioma line – cell-based, SU-DIPG-XIII, MIPE5.0, CellTiter-Glo, qHTS, dose response (AID 1347064; cut-off not given, nearly all actives have AC50 up to about 23 µM;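 also: cells exposed to compound for 48 hours before the viability read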); conditions: CellTiter-Glo ATP luminescence
# [14] = JHH-DIPG-1 glioma cell viability, MIPE5.0 library, CellTiter-Glo luminescence, qHTS (AID 1347067; cut-off not given, nearly all actives have AC50 up to about 26 µM;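 also: cells exposed to compound for 48 hours before readout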); conditions: JHH-DIPG-1 glioma viability, CellTiter-Glo ATP luminescence
# [15] = chitosan synthesis blockers in C. neoformans – flow cytometry, Cibacron Brilliant Red staining (AID 1347148); conditions: Cryptococcus neoformans chitosan, stronger effect = lower value; at 10 µM unless noted;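 also: compound exposure lasted three days at 37 degrees C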
# [16] = compounds altering viability of human ES cells (AID 493140); conditions: human embryonic stem cell survival screen; stronger effect = higher value;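 also: cells exposed to compounds for four days before counting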
# [17] = MELAS cybrid and Rieske KO viability enhancers – cell-based, MELAS cybrids, Rieske KO mouse fibroblasts, CellTiter-Glo, primary screen (AID 1508586;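 active = mean z-score across replicates of 1.96 or higher in either the MELAS or the Rieske mutant cell line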;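 also: z relative to plate mean and SD of compound and empty wells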); conditions: low glucose
# [18] = measured here: relative caspase fold change +Dox/-Dox
# [19] = measured here: total cells with miR-34 induction, stronger effect = lower value
# [20] = measured here: total cells without miR-34 induction
smiles,measurement,setting,value
Clc1cnc(Oc2ccc(Oc3ncc(Cl)cc3Cl)cc2)c(Cl)c1,period change,[1],0 h (inactive)
same,inhibition,[2],-3% (inactive)
same,fluorescence ratio (interference),[3],1 (inactive)
same,remaining activity,[4],94.8% (inactive)
same,fold change,[5]; stronger effect = lower value,0.984 (inactive)
same,fold change,[5]; [18],1.88
same,cell count,[5]; [19],9890
same,cell count,[5]; [20],10000
same,outcome,[6],inactive
same,z-score,[7],1.21 (inactive)
Clc1ccc(N2CC3CCC(C2)N3)nn1,period change,[1],-0.11 h (inactive)
same,inhibition,[2],-5% (inactive)
same,fluorescence ratio (interference),[3],1 (inactive)
same,remaining activity,[4],90.4% (inactive)
same,fold change,[5]; stronger effect = lower value,1 (inactive)
same,fold change,[5]; [18],1.13
same,cell count,[5]; [19],10400
same,cell count,[5]; [20],10400
same,outcome,[6],inactive
same,z-score,[7],-0.28 (inactive)
NC(=O)CI,period change,[1],-0.03 h (inactive)
same,inhibition,[2],-1% (inactive)
same,fluorescence ratio (interference),[3],1.1 (inactive)
same,remaining activity,[4],124% (inactive)
same,fold change,[5]; stronger effect = lower value,1.11 (inactive)
same,fold change,[5]; [18],1.73
same,cell count,[5]; [19],3640
same,cell count,[5]; [20],3270
same,outcome,[6],inactive
same,z-score,[7],-1 (inactive)
CCCn1c(C)c(C(=O)c2cccc3ccccc23)c2ccccc21,remaining activity,[4],107% (inactive)
same,fold change,[5]; stronger effect = lower value,0.889 (inactive)
same,fold change,[5]; [18],1.38
same,cell count,[5]; [19],5580
same,cell count,[5]; [20],6280
O=C1C=CC(=O)C=C1,period change,[1],-0.065 h (inactive)
same,inhibition,[2],0% (inactive)
same,fluorescence ratio (interference),[3],1 (inactive)
same,remaining activity,[4],109% (inactive)
same,fold change,[5]; stronger effect = lower value,1.02 (inactive)
same,fold change,[5]; [18],1.65
same,cell count,[5]; [19],9760
same,cell count,[5]; [20],9540
same,outcome,[6],inactive
same,z-score,[7],0.205 (inactive)
Cc1nc(-c2ccc(-c3ccc(C(=O)N4CCc5cc6c(cc54)C4(CCN(C)CC4)CO6)cc3)c(C)c2)no1,period change,[1],0.165 h (inactive)
same,remaining activity,[4],96.4% (inactive)
same,outcome,[8],inactive
same,outcome,[9],inactive
same,outcome,[10],inactive
same,outcome,[11],inactive
COc1ccc2c(c[n+](C)c3c4cc5c(cc4ccc23)OCO5)c1OC,period change,[1],0.045 h (inactive)
same,parasite load remaining,[12],41.8% (inactive)
same,viability,[12],157%
same,inhibition,[2],-3% (inactive)
same,fluorescence ratio (interference),[3],0.9 (inactive)
same,remaining activity,[4],110% (inactive)
same,AC50,[8],26.4 µM (active)
same,AC50,[9],4.18 µM (active)
same,AC50,[10],5.26 µM (active)
same,AC50,[13],4.17 µM (active)
same,AC50,[11],8.33 µM (active)
same,AC50,[14],5.9 µM (active)
same,fold change,[5]; stronger effect = lower value,1.19 (inactive) and 0.771 (inactive)
same,fold change,[5]; [18],0.571 and 1.14
same,cell count,[5]; [19],525 and 1050
same,cell count,[5]; [20],442 and 1360
same,fold fluorescence,[15],7.04 [at 143.5 µM] (inactive)
same,outcome,[6],inactive
same,z-score,[7],-1.52 (inactive)
Cc1c(C(=O)c2cccc3ccccc23)c2cccc3c2n1[C@H](CN1CCOCC1)CO3,period change,[1],-0.065 h (inactive)
same,survival,[16],106 (inactive)
same,inhibition,[2],-8% (inactive)
same,fluorescence ratio (interference),[3],1 (inactive)
same,remaining activity,[4],99.8% (inactive)
same,AC50,[10],9.35 µM (active)
same,fold change,[5]; stronger effect = lower value,0.941 (inactive) and 0.94 (inactive)
same,fold change,[5]; [18],1.39 and 1.17
same,cell count,[5]; [19],5730 and 5540
same,cell count,[5]; [20],6090 and 5900
Cn1cnc(CCN)c1,period change,[1],-0.12 h (inactive)
same,inhibition,[2],-3% (inactive)
same,fluorescence ratio (interference),[3],1 (inactive)
same,remaining activity,[4],125% (inactive)
same,fold change,[5]; stronger effect = lower value,1.08 (inactive)
same,fold change,[5]; [18],1.18
same,cell count,[5]; [19],11400
same,cell count,[5]; [20],10500
same,outcome,[6],inactive
same,z-score,[7],0.51 (inactive)
NC(=O)c1cc(N2CC2)c([N+](=O)[O-])cc1[N+](=O)[O-],period change,[1],-0.165 h (inactive)
same,inhibition,[2],-2% (inactive)
same,fluorescence ratio (interference),[3],1 (inactive)
same,remaining activity,[4],112% (inactive)
same,fold change,[5]; stronger effect = lower value,1.03 (inactive)
same,fold change,[5]; [18],1.9
same,cell count,[5]; [19],4350
same,cell count,[5]; [20],4220
same,outcome,[6],inactive
same,z-score,[7],0.09 (inactive)
CC12NC(Cc3ccccc31)c1ccccc12 (stereo unspecified),period change,[1],0.25 h (inactive)
same,parasite load remaining,[12],63.2% (inactive)
same,viability,[12],167%
same,inhibition,[2],-3% (inactive)
same,fluorescence ratio (interference),[3],0.9 (inactive)
same,remaining activity,[4],120% (inactive)
same,fold change,[5]; stronger effect = lower value,1.01 (inactive) and 0.879 (inactive)
same,fold change,[5]; [18],1.28 and 2.22
same,cell count,[5]; [19],10300 and 11700
same,cell count,[5]; [20],10100 and 13300
same,outcome,[6],inactive
same,z-score,[7],-0.15 (inactive)
CC(Cc1ccc(OCC(=O)O)cc1)NCC(O)c1cccc(Cl)c1 (stereo unspecified),period change,[1],-0.08 h (inactive)
same,inhibition,[2],-4% (inactive)
same,fluorescence ratio (interference),[3],1 (inactive)
same,remaining activity,[4],122% (inactive)
same,fold change,[5]; stronger effect = lower value,1.04 (inactive)
same,fold change,[5]; [18],2.14
same,cell count,[5]; [19],11000
same,cell count,[5]; [20],10600
same,outcome,[6],inactive
same,z-score,[7],0.62 (inactive)
NCCc1ccc(S(=O)(=O)F)cc1,period change,[1],-0.1 h (inactive)
same,inhibition,[2],-2% (inactive)
same,fluorescence ratio (interference),[3],0.9 (inactive)
same,remaining activity,[4],99.4% (inactive)
same,fold change,[5]; stronger effect = lower value,1.01 (inactive) and 0.94 (inactive)
same,fold change,[5]; [18],0.956 and 0.406
same,cell count,[5]; [19],10400 and 7770
same,cell count,[5]; [20],10400 and 8270
same,outcome,[6],inactive
same,z-score,"[17]; MELAS cybrid survival, CellTiter-Glo 48 h, stronger effect = higher value",-0.305 (inactive)
same,z-score,"[17]; Rieske KO mouse fibroblast survival, CellTiter-Glo 72 h",-1.62
same,z-score,[7],0.125 (inactive)
CCCN1CCc2cccc3c2[C@H]1Cc1ccc(O)c(O)c1-3,period change,[1],0.32 h (inactive)
same,inhibition,[2],-3% (inactive)
same,fluorescence ratio (interference),[3],1 (inactive)
same,remaining activity,[4],109% (inactive)
same,fold change,[5]; stronger effect = lower value,1.06 (inactive)
same,fold change,[5]; [18],0.965
same,cell count,[5]; [19],7250
same,cell count,[5]; [20],6850
same,outcome,[6],inactive
same,z-score,[7],-1.03 (inactive)
CCn1cnc2c(Nc3cccc(Cl)c3)nc(N[C@@H]3CCCC[C@@H]3N)nc21,period change,[1],0.275 h (inactive)
same,parasite load remaining,[12],33.4% (inactive)
same,viability,[12],108%
same,inhibition,[2],-2% (inactive)
same,fluorescence ratio (interference),[3],0.9 (inactive)
same,remaining activity,[4],98.9% (inactive)
same,fold change,[5]; stronger effect = lower value,0.982 (inactive)
same,fold change,[5]; [18],0.968
same,cell count,[5]; [19],797
same,cell count,[5]; [20],812
same,outcome,[6],inactive
same,z-score,[7],-1.48 (inactive)
NNC(N)=O,period change,[1],-0.03 h (inactive)
same,inhibition,[2],-3% (inactive)
same,fluorescence ratio (interference),[3],1 (inactive)
same,remaining activity,[4],102% (inactive)
same,fold change,[5]; stronger effect = lower value,0.944 (inactive)
same,fold change,[5]; [18],0.77
same,cell count,[5]; [19],10400
same,cell count,[5]; [20],11000
same,outcome,[6],inactive
same,z-score,[7],0.4 (inactive)
